G9a inh = qHTS Assay for Inhibitors of Histone Lysine Methyltransferase G9a; Potency, µM (highest dose often 102 µM), actives largely listed as inhibitors; G9a H3K9 monomethylation, AlphaScreen, 2 h; Histone-lysine N-methyltransferase EHMT2 (Homo sapiens), Q96KQ7; 350,000 compounds, 8.8% hits; also: nearly all actives have a fitted effect of over 75% in size
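AlphaScreen read-out: biotin-H3K9 peptide (500 nM) methylation by 20 nM enzyme with 20 uM SAM, 2 h at room temperature after 15 min compound preincubation; anti-monomethyl H3K9 antibody plus donor/acceptor beads, 10 min dark.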
Sfp inh = qHTS Assay for Inhibitors of Bacillus subtilis Sfp phosphopantetheinyl transferase (PPTase); 4'-phosphopantetheinyl transferase ffp (Bacillus subtilis), Q9F4F7; Biochemical Sfp PPTase activity, qHTS; Potency, µM, most hits filed as inhibitors; 310,000 compounds, 3.5% hits; AID 1490, 2009;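 also: the enzyme is Sfp with the accession as filed and its product quenches rhodamine fluorescence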
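Compounds were incubated with enzyme (final 15 nM) for 15 min at room temperature before substrate addition started the reaction. Fluorescence at 525 nm excitation, 598 nm emission was recorded immediately and after 30 minutes.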
HP1b binding inh = HTS for Inhibitors of HP1-beta Chromodomain Interactions with Methylated Histone Tails; 390,000 compounds, 0.56% hits; Chromobox protein homolog 1 (Homo sapiens), P83916; Potency, µM (top dose mostly 114 µM), usual class: inhibitors; AlphaScreen HP1-beta / biotin-H3K9me3 peptide binding; also: nearly all actives have a fitted effect of over 70% in size
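HP1-beta protein (50 nM final) preincubated 30 min at room temperature with biotinylated H3(1-18)K9me3 peptide (50 nM) in PBS pH 7.4, 0.01% Tween-20, then compound added for 30 min. AlphaScreen streptavidin donor/nickel chelate acceptor beads (10 ug/mL final), 30 min dark, luminescence read.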
JMJD2A Tudor inh = qHTS Assay for Inhibitors of JMJD2A-Tudor Domain; Lysine-specific demethylase 4A (Homo sapiens), O75164; Potency, µM (titrated, usually from 114 µM), most hits filed as inhibitors; AlphaScreen JMJD2A-Tudor / H3K4me3 peptide binding; 390,000 compounds, 4.4% hits; also: nearly all actives have a fitted effect of over 50% in size
BAZ2B block = qHTS Assay for Inhibitors of BAZ2B | AlphaScreen BAZ2B-H3K14Ac peptide displacement | Potency, µM (highest dose often 114 µM), usual class: inhibitors | 360,000 compounds, 4.4% hits; also: nearly all actives have a fitted effect of over 60% in size
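Inhibition is scored as reduced AlphaScreen emission. The BAZ2B/b-H3(5-23)K14Ac complex (50 nM each) in PBS pH 7.4, 0.01% Tween-20 meets compound (up to 110 uM) for 30 min at RT before bead addition.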
L3MBTL1 inh = qHTS Assay for the Inhibitors of L3MBTL1 | Potency, µM (doses to about 57.1 µM), actives largely listed as inhibitors | AlphaScreen L3MBTL1–H3K9me1 peptide binding | 230,000 compounds, 0.66% hits | Lethal(3)malignant brain tumor-like protein 1 (Homo sapiens), Q9Y468 | AID 485360, 2010; also: nearly all actives have a fitted effect of over 60% in size
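L3MBTL1 (50 nM) pre-complexed 30 min with biotinylated H3(1-15)K9me1 peptide (75 nM), then compounds added for 30 min at room temperature; AlphaScreen streptavidin donor/nickel chelate acceptor beads (10 ug/mL final) read after 30 min dark incubation.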
Each line names hits and unclear results; the compound was inactive in the other large screens. An excerpt weighted towards active compounds, which were near 12% of everything screened. Calls follow the shape of the dose curve; as a rule, active = well fitted curve in the direction sought with a large enough effect; inconclusive = small, poorly fitted or top-dose-only effect, or another doubt; inactive = no such curve, though single readings can be large; an effect the other way counts as inactive or inconclusive.

Cc1ccc(S(=O)(=O)c2ccc(NN)cc2)cc1	G9a inh 8.9µM
O=C(O)/C=C/C(=O)Nc1ccc2c(c1)C(=O)c1ccccc1C2=O	G9a inh 45µM, BAZ2B block inconclusive (no result: L3MBTL1 inh)
CCOC(=O)c1ccc(N=NN(C)C)cc1	none
COc1ccc(C)cc1Nc1nc(N)c2cc(OC)c(OC)cc2n1	G9a inh inconclusive, JMJD2A Tudor inh inconclusive, BAZ2B block inconclusive (no result: L3MBTL1 inh)
COc1ccc(NC(=O)C2CCC(CNS(=O)(=O)c3csc(C(N)=O)c3)CC2)cc1 (centres undefined)	none (no result: Sfp inh, L3MBTL1 inh)
O=C(CSc1oc(-c2ccc(F)cc2)nc1S(=O)(=O)c1ccc(Cl)cc1)c1ccccc1	none (no result: Sfp inh, L3MBTL1 inh)
Oc1c(C(c2ccc(Cl)cc2Cl)N2CCN(c3ccccc3)CC2)sc2nc(-c3ccco3)nn12 (centres undefined)	G9a inh 11.2µM (no result: Sfp inh, L3MBTL1 inh)
CC(=NNS(=O)(=O)c1ccc([N+](=O)[O-])cc1)c1ccc(C)cc1	HP1b binding inh inconclusive (no result: G9a inh, Sfp inh, BAZ2B block, L3MBTL1 inh)
Cc1cc2c(cc1NS(=O)(=O)c1cccc(C#N)c1)n(C)c(=O)c(=O)n2C	G9a inh 10µM (no result: Sfp inh, L3MBTL1 inh)
COc1cccc(CNC(=O)c2ccc(NC(=O)N3CC(C)Sc4ccccc43)cc2)c1 (centres undefined)	none (no result: Sfp inh, L3MBTL1 inh)
Clc1ccc(OCCn2ccnc2)c(Cl)c1	G9a inh inconclusive, HP1b binding inh inconclusive, JMJD2A Tudor inh 3.5µM, BAZ2B block 50µM
C1CSC2(N1)C1CC3CC(C1)CC2C3 (centres undefined)	G9a inh 6.3µM, Sfp inh 35µM
Cc1ccccc1Nc1ncnc2c1cnn2Cc1ccccc1	none
CCC(=O)Nc1cccc(C2=NOC3(C2)C[C@@H](C(N)=O)N(C(=O)CC)C3)c1 (some centres undefined)	none (no result: L3MBTL1 inh)
Cc1ccc(CNc2nc3ccc(Cl)cc3n3nnnc23)cc1	none (no result: Sfp inh, L3MBTL1 inh)
COc1cccc(Cn2c(=O)c(C)nc3cnc(Nc4ccccc4)nc32)c1	none (no result: HP1b binding inh, JMJD2A Tudor inh, BAZ2B block, L3MBTL1 inh)
O=C(c1cc2c(=O)[nH]c3ccccc3c2s1)N1CCN(c2ccc(F)cc2)CC1	none (no result: Sfp inh, BAZ2B block, L3MBTL1 inh)
O=C(Nc1cccc(-c2nc3cccnc3s2)c1)c1cccnc1Cl	none (no result: L3MBTL1 inh)
CCC(Sc1nnc(C)n2c1cc1occc12)C(=O)Nc1ccccc1OC (centres undefined)	none (no result: Sfp inh, L3MBTL1 inh)
c1cncc(-c2cc(-n3ccnc3)ncn2)c1	Sfp inh 79µM (no result: HP1b binding inh, JMJD2A Tudor inh, BAZ2B block, L3MBTL1 inh)
Cc1nnc(SCc2nc3sc(C(=O)O)c(C)c3c(=O)[nH]2)s1	JMJD2A Tudor inh 32µM, L3MBTL1 inh inconclusive (no result: G9a inh)
CCOc1cccc(C2c3[nH]c4ccccc4c3CCN2C(=O)CSc2ccccc2)c1 (centres undefined)	none (no result: Sfp inh, L3MBTL1 inh)
COc1ccc(-n2c(=O)c(-c3ccc(F)cc3)nc3cnc(N4CCOCC4)nc32)cc1	none (no result: HP1b binding inh, JMJD2A Tudor inh, BAZ2B block, L3MBTL1 inh)
O=S(=O)(c1ccc(S(=O)(=O)N2CCC3(CC2)OCCO3)cc1)N1CCCC1	none (no result: L3MBTL1 inh)
Cc1cccc(NC(=O)c2ccccc2NC(=O)C2CCCCC2)c1C	Sfp inh 28µM, BAZ2B block 50µM
CC(=O)c1ccc(NC(=S)NNC(=O)NC2CCCCC2)cc1	G9a inh 8.9µM, Sfp inh 16µM, BAZ2B block inconclusive
Cc1ccc(S(=O)(=O)n2nc(C)c(S(=O)(=O)N3CCC(C)CC3)c2C)cc1	JMJD2A Tudor inh 79.4µM (no result: Sfp inh, L3MBTL1 inh)
Cc1ccc(N2CC(NC(=O)C(=O)c3c[nH]c4ccccc34)CC2=O)cc1 (centres undefined)	none (no result: Sfp inh, L3MBTL1 inh)
